# PubChem BioAssay (NCATS)
# Inconclusive results are not listed. A call without a number means that no potency is given here. Unmarked numbers belong to inactive results. Activity calls are given as the source filed them. Calls follow the shape of the dose curve; as a rule, active = well fitted curve in the direction sought with a large enough effect; inconclusive = small, poorly fitted or top-dose-only effect, or another doubt; inactive = no such curve, though single readings can be large; an effect the other way counts as inactive or inconclusive. Where a SMILES comes first, the peptide text is derived from it. The star is where a group is joined. AFC = O=c1cc(C(F)(F)F)c2ccc(N*)cc2o1
# Experiments:
# HEK293 = assay: Cytotoxic Profiling of Annotated Libraries Using Quantitative High-Throughput Screening (AID 1296008); details: Five cell lines viability, CellTiter-Glo ATP luminescence, 48-72 h; max response: stronger effect = lower value; also: nearly all actives have a fitted effect of over 60% in size
# Summary of the method: (§1)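 Cytotoxicity was measured as CellTiter-Glo ATP luminescence, read after 10 min at room temperature. Compound treatment of the cells lasted 48 or 72 hr at 37 degrees Celsius in a qHTS format.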
# HaCat = assay: as above; details: Five cell lines viability, CellTiter-Glo ATP luminescence, 48-72 h; max response: stronger effect = lower value
# Summary of the method: as §1
# KB-3-1 = assay: as above; details: Five cell lines viability, CellTiter-Glo ATP luminescence, 48-72 h; max response: stronger effect = lower value
# Summary of the method: as §1
# NIH3T3 = assay: as above; details: Five cell lines viability, CellTiter-Glo ATP luminescence, 48-72 h; max response: stronger effect = lower value
# Summary of the method: as §1
# C33A = assay: Primary qHTS to identify gynecologic anti-cancer compounds using libraries of approved drugs and bioactive compounds (AID 1345084); details: Gynecologic cancer cell panel viability, ATPlite luminescence, 48 h; series mostly up to 57.5 µM; also: nearly all actives have a fitted effect of over 55% in size
# Summary of the method: (§2)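 Measured: luminescence after ATPlite addition (15 min, RT). Exposure: 48 h, 37 C, 5% CO2.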
# CAOV3 = assay: as above; details: Gynecologic cancer cell panel viability, ATPlite luminescence, 48 h; series mostly up to 57.5 µM
# Summary of the method: as §2
# CASKI = assay: as above; details: Gynecologic cancer cell panel viability, ATPlite luminescence, 48 h; series mostly up to 57.5 µM
# Summary of the method: as §2
# Es-2 = assay: as above; details: Gynecologic cancer cell panel viability, ATPlite luminescence, 48 h; series mostly up to 57.5 µM
# Summary of the method: as §2
# HeLa = assay: as above; details: Gynecologic cancer cell panel viability, ATPlite luminescence, 48 h; series mostly up to 57.5 µM
# Summary of the method: as §2
# Hek293T = assay: as above; details: Gynecologic cancer cell panel viability, ATPlite luminescence, 48 h, control line for the selectivity index; series mostly up to 57.5 µM
# Summary of the method: as §2
# JEG-3 = assay: as above; details: Gynecologic cancer cell panel viability, ATPlite luminescence, 48 h; series mostly up to 57.5 µM
# Summary of the method: as §2
# Potency is read from the fitted curve at half-maximal effect.
compound,measurement,setting,value
CCCCc1ccc(C(=O)Nc2cc(-c3ccc(Cl)cc3)nn2-c2ccc(Cl)cc2)cc1,max response,HEK293,-22.4%
same,max response,HaCat,-3.42%
same,max response,KB-3-1,-4.76%
same,max response,NIH3T3,-1.01%
same,Potency,C33A,inactive
same,Potency,CAOV3,inactive
same,Potency,CASKI,inactive
same,Potency,Es-2,inactive
same,Potency,HeLa,inactive
same,Potency,Hek293T,inactive
same,Potency,JEG-3,inactive
CC1OC(OC2CCC3(C)C(CCC4(C)C3CC=C3C5CC(C)(C)CCC5(C(=O)OC5OC(CO)C(O)C(O)C5O)CCC34C(=O)O)C2(C)C)C(O)C(O)C1O (stereo not given),max response,HEK293,-0.856%
same,max response,HaCat,-11.4%
same,max response,KB-3-1,4.21%
same,max response,NIH3T3,-6.15%
same,Potency,C33A,inactive
same,Potency,CAOV3,inactive
same,Potency,CASKI,inactive
same,Potency,Es-2,inactive
same,Potency,HeLa,inactive
same,Potency,Hek293T,inactive
same,Potency,JEG-3,inactive
C=C(C)C1CCC2(C(=O)O)CCC3(C(=O)O)C(CCC4C5(C)CCC(O)C(C)(C(=O)O)C5CCC43C)C12 (stereo not given),max response,HEK293,3.45%
same,max response,HaCat,3.2%
same,max response,KB-3-1,-7.04%
same,max response,NIH3T3,1.18%
same,Potency,C33A,inactive
same,Potency,CAOV3,inactive
same,Potency,CASKI,inactive
same,Potency,Es-2,inactive
same,Potency,HeLa,inactive
same,Potency,Hek293T,inactive
same,Potency,JEG-3,inactive
Cc1cc(C)cc(C(=O)NOCCCCCC(=O)NO)c1,Potency,HEK293,1.64 µM (active)
same,Potency,HaCat,1.84 µM (active)
same,Potency,KB-3-1,2.06 µM (active)
same,Potency,NIH3T3,5.8 µM (active)
same,Potency,C33A,3.98 µM (active)
same,Potency,CAOV3,8.91 µM (active)
same,Potency,CASKI,7.08 µM (active)
same,Potency,Es-2,3.16 µM (active)
same,Potency,HeLa,3.16 µM (active)
same,Potency,Hek293T,3.55 µM (active)
same,Potency,JEG-3,3.16 µM (active)
CC(C)CNCc1ccc(-c2ccccc2S(=O)(=O)N2CCCC2)cc1,max response,HEK293,-19.2%
same,max response,HaCat,-12.3%
same,max response,KB-3-1,-1.28%
same,max response,NIH3T3,-1.63%
same,Potency,C33A,inactive
same,Potency,CAOV3,inactive
same,Potency,CASKI,inactive
same,Potency,Es-2,inactive
same,Potency,HeLa,inactive
same,Potency,Hek293T,inactive
same,Potency,JEG-3,inactive
Cc1ccccc1CN1C2=NCCN2C(=O)C2=C1CCN(Cc1ccccc1)C2,max response,HEK293,-7.79%
same,max response,HaCat,-42.7%
same,max response,KB-3-1,-23.4%
same,max response,NIH3T3,-0.888%
same,Potency,C33A,inactive
same,Potency,CAOV3,inactive
same,Potency,CASKI,inactive
same,Potency,Es-2,inactive
same,Potency,HeLa,inactive
same,Potency,Hek293T,inactive
same,Potency,JEG-3,inactive
CC1(C)CC[C@]2(C(=O)O)[C@H](O)C[C@]3(C)C(=CCC4[C@@]5(C)CC[C@H](O[C@@H]6O[C@H](CO[C@@H]7OC[C@H](O)[C@H](O)[C@H]7O[C@@H]7OC[C@@H](O)[C@H](O)[C@H]7O)[C@@H](O)[C@H](O)[C@H]6O[C@@H]6O[C@H](CO)[C@@H](O)[C@H](O)[C@H]6O)C(C)(C)C5CC[C@]43C)[C@@H]2C1 (stereo not given in full),max response,HEK293,-1.49%
same,max response,HaCat,-11.7%
same,max response,KB-3-1,4.84%
same,max response,NIH3T3,-6.3%
same,"activity change, negative = cytotoxicity",C33A,-1.17% [at 11.6 µM]
same,"activity change, negative = cytotoxicity",CAOV3,-15.5% [at 11.6 µM]
same,"activity change, negative = cytotoxicity",CASKI,15.8% [at 11.6 µM]
same,"activity change, negative = cytotoxicity",Es-2,-1.47% [at 11.6 µM]
same,"activity change, negative = cytotoxicity",HeLa,4.13% [at 11.6 µM]
same,"activity change, negative = cytotoxicity",Hek293T,5.35% [at 11.6 µM]
same,"activity change, negative = cytotoxicity",JEG-3,8.72% [at 11.6 µM]
CC(=O)N[C@@H](Cc1c[nH]c2ccccc12)C(=O)N[C@@H](CCC(=O)O)C(=O)N[C@@H](Cc1cnc[nH]1)C(=O)N[C@@H](CC(=O)O)C(=O)Nc1ccc2c(C(F)(F)F)cc(=O)oc2c1 (Ac-WEHD-{AFC}),max response,HEK293,-1.72%
same,max response,HaCat,-11.3%
same,outcome,KB-3-1,inactive
same,max response,NIH3T3,0.286%
same,Potency,C33A,inactive
same,Potency,CAOV3,inactive
same,Potency,CASKI,inactive
same,Potency,Es-2,inactive
same,Potency,HeLa,inactive
same,Potency,Hek293T,inactive
same,Potency,JEG-3,inactive
C[C@@H](O)[C@H](NC(=O)c1ccc(C#Cc2ccc(CN3CCOCC3)cc2)cc1)C(=O)NO,max response,HEK293,-16.7%
same,max response,HaCat,-21.7%
same,outcome,KB-3-1,inactive
same,max response,NIH3T3,3.18%
same,Potency,C33A,inactive
same,Potency,CAOV3,inactive
same,Potency,CASKI,inactive
same,Potency,Es-2,inactive
same,Potency,HeLa,inactive
same,Potency,Hek293T,inactive
same,Potency,JEG-3,inactive
CCOc1ccc(S(=O)(=O)n2c(C)nc3ccccc32)cc1,max response,HEK293,-8.26%
same,max response,HaCat,-31.1%
same,max response,KB-3-1,-3.74%
same,max response,NIH3T3,-7.13%
same,Potency,C33A,inactive
same,Potency,CAOV3,inactive
same,Potency,CASKI,inactive
same,Potency,Es-2,inactive
same,Potency,HeLa,inactive
same,Potency,Hek293T,inactive
same,Potency,JEG-3,inactive
Cc1cc2c(c(=O)[nH]1)OC(C(O)CC(C)C)O2 (stereo not given),max response,HEK293,-7.89%
same,max response,HaCat,-1.41%
same,max response,KB-3-1,-1.2%
same,max response,NIH3T3,-0.186%
same,Potency,C33A,inactive
same,Potency,CAOV3,inactive
same,Potency,CASKI,inactive
same,Potency,Es-2,inactive
same,Potency,HeLa,inactive
same,Potency,Hek293T,inactive
same,Potency,JEG-3,inactive
CC(=O)OC[C@H]1O[C@H](O[C@]2(CO)O[C@H](CO)[C@@H](OC(=O)/C=C/c3ccccc3)[C@@H]2O)[C@H](O)[C@@H](O)[C@@H]1O,max response,HEK293,2.62%
same,max response,HaCat,-2.48%
same,outcome,KB-3-1,inactive
same,max response,NIH3T3,-0.33%
same,Potency,C33A,inactive
same,Potency,CAOV3,inactive
same,Potency,CASKI,inactive
same,Potency,Es-2,inactive
same,Potency,HeLa,inactive
same,Potency,Hek293T,inactive
same,Potency,JEG-3,inactive
CC1(C)CCCC2(C)C(CO)C(CO)=CCC12 (stereo not given),max response,HEK293,-4.79%
same,max response,HaCat,0.151%
same,max response,KB-3-1,-2.42%
same,max response,NIH3T3,-1.37%
same,Potency,C33A,inactive
same,Potency,CAOV3,inactive
same,Potency,CASKI,inactive
same,Potency,Es-2,inactive
same,Potency,HeLa,inactive
same,Potency,Hek293T,inactive
same,Potency,JEG-3,inactive
CC(=O)CC1CCC(C(C)C(=O)OCC(O)CO)O1 (stereo not given),max response,HEK293,-3.6%
same,max response,HaCat,-2.79%
same,outcome,KB-3-1,inactive
same,max response,NIH3T3,-24.7%
same,Potency,C33A,inactive
same,Potency,CAOV3,inactive
same,Potency,CASKI,inactive
same,Potency,Es-2,inactive
same,Potency,HeLa,inactive
same,Potency,Hek293T,inactive
same,Potency,JEG-3,inactive
Cn1c2ccc(F)cc2c2c(C(=O)N3CCCC3)cn(-c3ccccc3)c(=O)c21,max response,HEK293,-22.1%
same,max response,HaCat,-0.557%
same,outcome,KB-3-1,inactive
same,max response,NIH3T3,-3.48%
same,Potency,C33A,inactive
same,Potency,CAOV3,inactive
same,Potency,CASKI,inactive
same,Potency,Es-2,inactive
same,Potency,HeLa,inactive
same,Potency,Hek293T,inactive
same,Potency,JEG-3,inactive
